Only some compounds are listed: those with a hit (about 0.39% of all), similar ones and a draw of the others.
CCT chaperon mod – changes cytosolic chaperonin activity; purified chaperonin ATPase assay, HTRF ADP detection, 30 min; activity change, % (concentration not given with the values), hits read low; 360,000 tested, 0.3% active; AID 651819; in the data active means activity change below about -30%; further: on the % scale 0 is the no-effect control and ±100 the full control effect
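Enzyme 40 or 20 nM (batch-dependent) in Tris pH 7.4/KCl/MgCl2/DTT; cpd 76 uM single point; ATP 10 uM; 30 min 37 °C; Transcreener ADP HTRF detection, 30 min RT; ratio 665/615.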
Rango dissoc inh – inhibitors of RanGTP-induced Rango-importin beta complex dissociation. O95149+P62826. 340,000 tested, 0.071% active. Potency, µM (titrated, usually from 46.1 µM), without a hit: at the top dose activity change, negative = inhibition. Biochemical FRET Rango-importin beta, RanGTP-induced dissociation; further: potency means the concentration at half of the fitted maximal effect; % of control where 0% means no effect; nearly all actives have a fitted effect of over 45% in size
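Compounds preincubate 5 min with complex of recombinant Rango and importin beta in PBS with 1 mM DTT. Ran (0.6 uM) loaded with 2 mM GTP plus 0.2 uM RCC1 starts dissociation; FRET is recorded 45 min later.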
MmCpn inh – blocks the Methanococcus maripaludis chaperonin Mm-Cpn. Potency, µM (highest dose often 76.9 µM), for inactives: top-dose activity, negative = inhibition, most hits filed as inhibitors. 330,000 tested, 0.031% active. purified Mm-Cpn ATPase, ADP Transcreener TR-FRET. AID 504842; active means well fitted inhibition curve with a large enough effect; inconclusive means small, poorly fitted or top-dose-only effect; further: potency means the concentration at half of the fitted maximal effect; on the % scale 0 is the no-effect control and ±100 the full control effect; nearly all actives have a fitted effect of over 80% in size
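Quantitative HTS used 25 nM Mm-CPN and 10 uM ATP in magnesium/KCl Tris buffer, pH 7.4, with 1 mM DTT. Hydrolysis ran 30 min at 37°C; ADP was read by HTRF.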
Rango-impB inh – Rango-importin beta binding inhibition; Q14974; Potency, µM (doses to about 92.2 µM), for inactives: top-dose inhibition of complex formation; Rango CFP/YFP FRET sensor + importin beta, 45 min; 340,000 tested, 0.031% active;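 further: potency means the concentration at half of the fitted maximal effect; 0% = DMSO wells and 100% = buffer wells lacking importin beta; nearly all actives have a fitted effect of over 15% in size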
Target sequence (Q14974 whole entry, looked up): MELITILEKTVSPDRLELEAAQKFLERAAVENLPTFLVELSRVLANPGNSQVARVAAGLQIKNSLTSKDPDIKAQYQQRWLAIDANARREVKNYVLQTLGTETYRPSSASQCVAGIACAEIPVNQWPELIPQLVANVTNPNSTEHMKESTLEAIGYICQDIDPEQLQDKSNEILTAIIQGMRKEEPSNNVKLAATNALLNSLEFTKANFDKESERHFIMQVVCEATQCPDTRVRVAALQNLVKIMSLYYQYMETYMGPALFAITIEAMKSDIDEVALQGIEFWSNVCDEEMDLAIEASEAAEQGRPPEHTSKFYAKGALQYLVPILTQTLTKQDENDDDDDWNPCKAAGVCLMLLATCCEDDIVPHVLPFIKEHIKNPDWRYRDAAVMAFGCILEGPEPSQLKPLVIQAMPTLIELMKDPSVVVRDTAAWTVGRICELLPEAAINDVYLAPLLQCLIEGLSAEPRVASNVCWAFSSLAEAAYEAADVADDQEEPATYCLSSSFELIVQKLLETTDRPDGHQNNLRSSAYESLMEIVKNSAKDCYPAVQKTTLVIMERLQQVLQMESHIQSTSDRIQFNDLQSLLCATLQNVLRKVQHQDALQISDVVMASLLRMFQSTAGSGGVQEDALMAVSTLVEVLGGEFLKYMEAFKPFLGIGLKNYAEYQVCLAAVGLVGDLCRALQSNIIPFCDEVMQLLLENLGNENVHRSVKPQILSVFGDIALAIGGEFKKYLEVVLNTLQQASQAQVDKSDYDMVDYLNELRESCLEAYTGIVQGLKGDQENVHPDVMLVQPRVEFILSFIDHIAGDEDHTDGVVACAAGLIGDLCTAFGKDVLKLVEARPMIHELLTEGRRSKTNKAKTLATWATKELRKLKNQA
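FRET biosensor Rango (snurportin 1 IBB between N-terminal EYFP and C-terminal Cerulean), 50 nM in PBS/1 mM DTT/0.02% Tween-20/0.1% BSA, preincubated 5 min RT with compound; 0.125 microM importin beta added, 45 min RT, CFP/YFP FRET ratio read.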
Numbers without * were called inactive; ? = inconclusive; / = not tested or not shown; [ ] = another dose, or the depositor's remark. Unless noted, the call rests on the fitted dose curve.

SMILES | CCT chaperon mod | Rango dissoc inh | MmCpn inh | Rango-impB inh
CCOC(=O)c1c(C)nc(C)c(C(=O)OCC)c1-c1cccnc1 | 2 | 9% | 0% | -3%
CC(=O)Oc1cccc(N2C(=O)c3cccc4c([N+](=O)[O-])ccc(c34)C2=O)c1 | 1 | 1.8µM*[inhibitor] | -6% | ?
COC(CNS(=O)(=O)c1ccc(S(=O)(=O)NC2CC2)cc1)OC | 1 | -8% | -5% | -1%
COc1cccc(CNCC(=O)NC(=O)NC2CCCC2)c1 | -2 | 22% | -4% | 0%
CC(C)C[C@@H](CN1CCC[C@H]1CN1C(=O)C(=O)NC[C@@H]1Cc1ccccc1)N1C[C@H](Cc2ccccc2)N(CC2CCCCC2)C(=O)C1=O | 0 | / | / | /
O=C(NCc1ccco1)/C(=C/c1ccc(C(F)(F)F)cc1)c1nc2ccccc2[nH]1 | 1 | 18µM* | -2% | ?
Cc1c(C(=O)N2CCN(Cc3ccc4c(c3)OCO4)CC2)sc2ncnc(N3CCN(c4ccccc4F)CC3)c12 | -74* | 1% | -5% | 4%
CCC(=O)N(C)C[C@H]1Oc2cc(-c3ccccc3F)ccc2S(=O)(=O)N([C@H](C)CO)C[C@H]1C | 2 | / | / | /
CCn1c(CNC(=O)c2ccc(OC)cc2)nnc1SCC(=O)c1ccccc1 | -45* | 28% | -1% | -1%
Nc1ccc2nc(CN3CCOCC3)[nH]c2c1 | -36* | -7% | 0% | 0%
c1ccc2[nH]c(CN3CCOCC3)nc2c1 | 2 | -7% | 0% | -4%
CCOC(=O)C(=O)Cc1nc(OCc2ccccc2)cc(OCc2ccccc2)n1 | -39* | 35% | / | 1%
CCCN(CCC)CCNC(=O)C1CCN(S(=O)(=O)c2cccc3nsnc23)CC1 | 0 | 14% | 1% | 5%
Cc1nn(C2CCS(=O)(=O)C2)c(C)c1C=O (stereo unspecified) | -36* | -10% | -4% | -2%
CCC/C=C/c1ccc(CN2C(CC(C)C)C(=O)N(Cc3cn(CC4CCCCC4)nn3)CCS2(=O)=O)cc1 (stereo unspecified) | -2 | / | / | /
CC1(C(=O)NS(=O)(=O)c2ccc(Cl)cc2)CCN1C(=O)Cc1ccsc1 (stereo unspecified) | 0 | / | / | /
COc1ccc(C(=O)COC(=O)c2cccc(-n3cnnn3)c2)c(OC)c1 | 0 | -3% | -3% | ?
CCCCc1nnc(NC(=O)Cn2cnc3ccccc3c2=O)s1 | -2 | -7% | 1% | 0%
O=c1oc2ccccc2cc1-c1nc(-c2cccs2)cs1 | -4 | ? | -2% | ?
COc1ccc2nc(CNC(=O)C3CCC(=O)N(CCc4ccccc4)C3)[nH]c2c1 (stereo unspecified) | -56* | -11% | -1% | ?
CCOC(=O)c1cc2c(C(F)(F)F)cc(-c3cccnc3)nc2o1 | -32* | 9% | 0% | -1%
COc1ccccc1-c1sc2ccccc2c1-c1ccc(OCCN2CCOCC2)cc1 | 0 | -10% | 40µM* | 1%
CCCN1C(=O)c2ccccc2NC1c1ccc(OC)cc1O (stereo unspecified) | -86* | -5% | 1% | 6%
O=C(CCSc1nc(-c2ccco2)cc(C(F)(F)F)n1)NCC1CCCO1 (stereo unspecified) | -6 | 26µM* | -2% | ?
Cc1cc2oc(=O)cc(Cn3ncc(Cl)c(Cl)c3=O)c2cc1Cl | -48* | 6% | -2% | 1%
SMILES | CCT chaperon mod | Rango dissoc inh | MmCpn inh | Rango-impB inh
COc1cccc2ccc(CC(O)(c3ccccc3)c3ccccc3)nc12 | -52* | / | / | /
Cc1ccc(NC(=O)CSc2nnc(C)c(=O)n2N)cc1Cl | -1 | ? | -1% | -1%
Cc1nnc(SCC(=O)Nc2ccc(OC(F)F)c(Cl)c2)n(N)c1=O | -40* | 1% | 2% | 1%
Cc1cc2c(s1)c1c(n2C)C(=O)N(Cc2ccccc2F)C1 | / | / | 0% | /
Cc1c(C(=O)Nc2nccs2)oc2ccc(Br)cc12 | 1 | -11% | -2% | 0%
Cc1cccc(-c2csc(N3CCC(C(N)=O)CC3)n2)c1 | / | / | -1% | /
COc1ccc(Cl)cc1S(=O)(=O)NC(C)C(=O)NCc1ccncc1 (stereo unspecified) | -66* | -2% | 0% | 0%
CCN(C(=O)COC(=O)c1cccnc1SC)c1c(N)n(Cc2ccccc2)c(=O)[nH]c1=O | 0 | 14% | -4% | 0%
Cc1cc(C)c(C(O)c2ncc(-c3ccccc3Cl)[nH]2)c(C)c1 (stereo unspecified) | -3 | / | / | /
c1cncc(CNc2ncnc3ccc(-c4ccco4)cc23)c1 | / | / | -22% | /
Cc1ccccc1OCc1n[nH]c(=S)n1-c1cccc(Cl)c1 | 0 | 13% | -2% | -1%
Cn1c(=O)c(=O)n(C)c2cc([N+](=O)[O-])c([N+](=O)[O-])cc21 | -32* | 1% | -3% | -4%
CCN(C[C@H]1N[C@@](C)(C(=O)OC)[C@H]2C(=O)N(Cc3ccccc3)C(=O)[C@@H]12)C(=O)c1ccc(F)cc1 | -34* | 1% | -1% | 2%
CCc1cc(=O)oc2cc(OC(C)=O)cc(OC(C)=O)c12 | -3 | 12µM* | -19% | ?
O=C(NCCCN1CCOCC1)C(=O)NCC1OCCN1S(=O)(=O)c1ccc(Cl)cc1 (stereo unspecified) | -34* | / | / | /
N#CCc1nc(-c2cc3ccccc3oc2=O)cs1 | -32* | -3% | -13% | -1%
COc1ccc(OCC(=O)Nc2cc(OC)cc(OC)c2)cc1 | -46* | -10% | 3% | -1%
CC(=O)N1CCN(C(=O)CNC(=O)c2ccc(C)s2)CC1 | 2 | 10% | / | 2%
O=C(NNc1cc(Cl)cc(Cl)c1)C1CCC1 | 1 | -9% | 1% | ?
COc1ccc2c3c(c(=O)oc2c1)C1O[C@](c2ccsc2)(Cc2cc(C#N)ccc21)O3 | / | / | -8%[15.4 µM] | /
CCO/C=C1\C(=O)N(c2ccccc2)C(=O)c2ccccc21 | -3 | 13µM* | 0% | ?
Cc1cc2oc(=O)cc(CN3CCN(c4ccccc4)CC3)c2cc1Cl | 0 | / | / | /
C=CCNC(=S)NNc1nc(Nc2ccccc2)nc(N2CCCCC2)n1 | -1 | 35% | 0% | 6%
C[C@H](CO)N1C[C@H](C)[C@@H](CN(C)C(=O)Nc2ccccc2)Oc2ccc(NC(=O)Nc3ccccc3)cc2C1=O | -44* | 12% | 0% | -1%

Screening data from PubChem BioAssay.
